Molecules are shown by their SMILES.

The test is described as follows: compound effects on multiple myeloma cell viability – MM1S, calcein-AM fluorescence, 48 h, basal, profiling panel (AID 1165).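 Further: viability of MM1S multiple myeloma cells under basal unstimulated conditions; test concentration not given here.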 The following applies: higher = more signal.
On to `[N-]=[N+]=Nc1ccccc1[C@@H]1OC(c2ccc(OCCCO)cc2)=N[C@]1(Cc1ccccc1)C(=O)NCC(O)CO` (stereo not given in full), for which the z-score was -1.94.

For the compound `CC(C)N1CC=CC23O[C@@H]4C=CCOC(=O)[C@@H]4[C@H]2C(=O)N(CCCO)[C@@H]3C1=O` (stereo not given in full), the z-score was 0.34.

Take `CC(c1ccccc1)C(O)C1C=CC2C(=O)N(c3ccccc3)C(=O)C2N1Nc1ccc([N+](=O)[O-])cc1` (stereo not given): the z-score is 0.48.

Take `CC(C)C(CO)N1C(=O)[C@@H]2C3C(=O)OCCC/C=C\[C@H]3OC23C=CCN(C(C)(C)C)C(=O)[C@@H]13` (stereo not given in full): the z-score was 0.724.

As for `COCCCNC(=O)[C@@]1(Cc2ccccc2N=[N+]=[N-])N=C(c2ccc(OCCCO)cc2)O[C@H]1c1ccccc1`, the z-score is -1.41.

With `CN1C(=O)C2C=CC(C(O)c3ccc(F)cc3)N(Nc3ccccc3)C2C1=O` (stereo not given), the z-score is -1.82.

For `COCCOC(=O)N1C(=O)[C@@]2(c3cc(C#CC4=CCCCC4)ccc31)[C@H](c1ccc(OCCO)cc1)N1[C@H](c3ccccc3)[C@H](c3ccccc3)OC(=O)[C@H]1[C@@H]2C(=O)NC[C@H](O)c1ccccc1`, the z-score is -1.54.

Consider `COC(=O)C1=CC(CCCO)=CC(C2CC2)N(C)C=C1C(=O)OC` (stereo not given), for which the z-score is 0.828.

In the case of `O=C(NCC(F)(F)F)[C@@H]1c2ccccc2C(=O)N(Cc2ccc(OC(F)(F)F)cc2)[C@H]1c1ccc(CO)cc1`, the z-score was -0.404.

For the compound `COc1cccc(/C=C/C=O)c1`, the z-score was -1.38.

Take `COC(=O)C(CC#Cc1ccc2c(c1)[C@]1(C(=O)N2)[C@H](c2ccccc2OCCO)N2[C@H](c3ccccc3)[C@H](c3ccccc3)OC(=O)[C@H]2[C@@H]1C(=O)NC[C@H](O)c1ccccc1)C(=O)OC`: the z-score was -3.38.

On to `CC(C)OC(=O)C=C1C[C@@H](c2ccc(C(F)(F)F)cc2)O[C@@H](c2ccc(C(F)(F)F)cc2)O1`, for which the z-score is -2.49.

In the case of `CN(C)C(=O)[C@@]1(Cc2ccccc2CN=[N+]=[N-])N=C(c2ccc(OCCCO)cc2)O[C@H]1c1ccccc1CN=[N+]=[N-]`, the z-score was -1.42.

In the case of `CCCNC(=O)[C@@]1(c2ccc([N+](=O)[O-])cc2)CC(=O)N(C2CCCCC2)[C@@H]1c1ccc(CO)cc1`, the z-score was -0.409.

In the case of `CC(C)N1C(=O)C[C@@](C(=O)NCCCN(C)C)(c2ccc([N+](=O)[O-])cc2)[C@H]1c1ccc(CO)cc1`, the z-score was -0.367.

On to `O=C1N(Cc2ccccc2)Cc2ccccc2[C@@H]2OC(c3ccc(OCCCO)cc3)=N[C@]12CCS(=O)(=O)c1ccccc1`, for which the z-score is -1.25.

For the compound `COC(=O)[C@@]1(Cc2ccc(OC)cc2)[C@@H]2C(=CC(=O)[C@H]2CC(=O)C(=O)N(C)C)CN1C(=O)c1ccccc1`, the z-score is -2.29.

As to `COc1ccc([Si](C)(C)[C@@H]2[C@@H](CC(=O)N3Cc4ccccc4C[C@H]3CO)O[C@]3(C(=O)N(C)c4ccccc43)[C@H]2C)cc1`, the z-score was -2.66.

As to `C=C[C@@H](COC(C)=O)N(C(=O)OC(C)(C)C)S(=O)(=O)c1ccc(Br)cc1`, the z-score is 0.867.

Take `C=CCOC(=O)[C@H]1[C@@H]2C(=O)O[C@@H](c3ccccc3)[C@@H](c3ccccc3)N2[C@@H](c2ccc(OCCOC(=O)[C@@H]3C[C@@H]4C(=O)N[C@@H](CCCCNC(C)=O)C(=O)N4[C@@H]3c3ccc(O)cc3)cc2)[C@]12C(=O)Nc1ccc(I)cc12`: the z-score was -1.6.

Consider `O=c1n(-c2ccccc2)c(=O)n2n1CC(COc1ccccc1)=C([C@H](O)CCc1ccccc1)[C@@H]2CO`, for which the z-score is -1.44.

In the case of `CN(C)C(=O)[C@]1(CCS(=O)(=O)c2ccccc2)N=C(c2ccc(OCCCO)cc2)O[C@@H]1c1ccccc1N=[N+]=[N-]`, the z-score is -0.133.

`COC(=O)[C@@]1(Cc2ccccc2)[C@@H]2C(=CC(=O)[C@H]2CC(=O)C(=O)N(C)C)CN1C(=O)c1ccccc1`: the z-score was -2.52.

Turning to `CCOC(=O)C[C@H]1[C@H](OC(=O)Cc2ccc3c(c2)OCO3)[C@@H](NC(=O)Cc2ccc(OC)cc2)c2cc(OCCCO)ccc2N1C(=O)c1ccc2ccccc2n1`, the z-score was 0.631.

For the compound `CC1CC/C=C\[C@H]2OC34C=CCN(C(C)C)C(=O)[C@H]3N(CCCCCCO)C(=O)[C@@H]4C2C(=O)O1` (stereo not given in full), the z-score is 1.2.

Source of the values: PubChem BioAssay.
